The nature of experiment [1]: yeast TOR pathway RPL19A-GFP modulators, primary screen, cell-based, S. cerevisiae, multiplex flow cytometry (AID 1862; in the data active = percent of DMSO control GFP below about 86%;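 also: lower values mimic rapamycin by blocking the RPL19A rise seen in DMSO cells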). The settings on record: S. cerevisiae RPL19A-GFP strain, flow cytometry fluorescence, 3 h; at 10 µM; stronger effect = lower value. A general note: Flow cytometry measures light scatter and fluorescence of single cells or particles in a stream.
Experiment [2] in a line: modulators of MEP2-GFP levels in yeast, primary screen, S. cerevisiae, multiplex flow cytometry (AID 1867;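 active = GFP response, as percent of the DMSO control, above the screen-wide mean plus 3 SD, about 139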;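 also: median GFP channel fluorescence of barcode-gated MEP2-GFP cells measured by flow cytometry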). The settings on record: S. cerevisiae MEP2-GFP strain, 3 h, at 10 µM, stronger effect = higher value, 100% means same as DMSO wells.
Experiment [3] is described as follows: modulators of CIT2-GFP expression in yeast, primary screen, S. cerevisiae, GFP fusion, multiplex flow cytometry (AID 1870).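 Also: barcoded CIT2-GFP strain pooled with four other GFP strains with rapamycin as positive control; median GFP fluorescence per well over plate mean of DMSO wells so 100% = DMSO.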 The settings on record: 3 h, at 10 µM, stronger effect = higher value.
Experiment [4] is described as follows: modulators of LAP4-GFP expression in yeast, primary screen, S. cerevisiae, multiplex flow cytometry (AID 1873;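 active = GFP signal, as percent of the solvent control, above the screen mean plus 3 SD, about 149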). The following applies: 3 h, at 10 µM, stronger effect = higher value.
Experiment [5] in a line: modulators of AGP1-GFP expression in yeast TOR pathway, primary screen, cell-based, multiplex flow cytometry, S. cerevisiae (AID 1887;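 active = GFP signal above the screen-wide mean plus 3 SD, that is over about 124.5% of the solvent control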;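 also: AGP1-GFP fusion strain of S. cerevisiae within a five-strain barcoded multiplex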). The settings on record: 3 h, at 10 µM, stronger effect = higher value.
The nature of experiment [6]: inhibitors of CD8+ T cell-vesicle binding, pilot screen, LFA-1/ICAM-1 modulator project, MLPCN validation set, flow cytometry (AID 2523;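 active = response below a set limit, under 55% cells CD8-positive and vesicle-bound, and CD8 cells' 90th-percentile brightness under 279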;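 as to vesicle binding response: mean PE anti-B7-1 fluorescence of CD8+ cells relative to row control; 100% = QL9-loaded vesicles with DMSO vehicle in the same plate row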). The following applies: 2C mouse CD8+ T cells, at 7 µM, stronger effect = lower value; double positive events: measured here: CD8+/vesicle+ event percentage.
Experiment [7] has as its target Integrin beta-1 (Homo sapiens) + Integrin alpha-4 (Homo sapiens) (UniProt P13612+P05556). The experiment in a line: inhibition of HUTS-21 binding to VLA-4, pilot screen, VLA-4 allosteric modulator project, U937 cells, HUTS-21 mAb, flow cytometry, validation set (AID 2674;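 active = inhibition above 50%, about 3 SD of the validation set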;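 also: antibody binding induced by the VLA-4 ligand LDV present at three times its Kd; 0% = LDV ligand with antibody and no compound and 100% = antibody without LDV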). The settings on record: HUTS-21 LIBS mAb binding, at 6.7 µM, stronger effect = higher value, binding induced by LDV ligand.

A short description of experiment [8]: superoxide lowering in aged yeast cells, pilot screen, validation compound set (AID 2706;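 active = superoxide response below 65% of plate, a cut near 3 SD across the whole screen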;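 also: yeast exposed to compound for one week at 30 degrees C before staining; 100% = mean of all compound wells on the same plate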). The settings on record: S. cerevisiae aging, superoxide DHE fluorescence; at 10 µM; stronger effect = lower value.
The target of experiment [9] is Beta-adrenergic receptor kinase 1 (Homo sapiens) (UniProt P25098). The experiment in a line: GRK2 binders displacing RNA aptamer, biochemical, validation, human GRK2, bead flow cytometry (AID 488806;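 active = aptamer binding inhibition above 30%, about 3 SD of noise from non-fluorescent compounds; inactive = inhibition at or below 30%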). The settings on record: bead-bound GRK2, FAM-aptamer displacement, at 10 µM, stronger effect = higher value.
Experiment [10] addresses Beta-2 adrenergic receptor (Homo sapiens) (UniProt P07550). The experiment in a line: beta2AR agonists driving receptor internalization, pilot screen, cell-based, FAP fluorogen, flow cytometry, validation set (AID 504459;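 active = percent response above 42, roughly 3 SD of non-fluorescent test compounds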;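 also: agonist-driven loss of surface beta2AR via internalization measured by FAP dye flow cytometry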). The settings on record: Am2.2-beta2AR cells, FAP surface receptor flow cytometry; at 10 µM; stronger effect = higher value.
Experiment [11] has as its target AP-2 complex subunit beta (Homo sapiens) (UniProt P63010). The experiment is described as follows: inhibitors of arrestin peptide binding to AP2, pilot screen, biochemical, validation set, GST-AP2 beads, flow cytometry (AID 504541;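 active = inhibition above 54%, about 3 SD of non-fluorescent compounds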;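 also: AP2 carries R879A mutation and is captured from E. coli lysate; bead-bound FITC arrestin peptide fluorescence measuring arrestin peptide binding to AP2; 0% = DMSO wells and 100% = excess unlabeled arrestin peptide control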). The settings on record: FITC arrestin peptide, at 10 µM, stronger effect = higher value, AP2 beta2 appendage fragment, R879A mutant.
The nature of experiment [12]: yeast V-ATPase proton transport modulators, S. cerevisiae, pHLuorin, HTS validation (AID 504600; in the data active = response above about 15%;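 also: plate controls were DMSO for no effect and reference compound for full effect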). The following applies: S. cerevisiae pHLuorin cytosolic pH, at 10 µM, stronger effect = higher value.
The subject of experiment [13] is anti-desmoglein-3 scFv antibody binding to human DSG3. The experiment is described as follows: inhibitors of anti-DSG3 scFv binding to DSG3, pilot screen, biochemical, validation compound set, bead-based, flow cytometry (AID 588368;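 active = binding below the plate cutoff, the plate median minus 3 SD, with a reading above zero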;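 also: signal is the median channel fluorescence of bead-bound GFP antibody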). The following applies: Protein G beads, DSG3-Fc, scFv-GFP binding, at 10 µM, stronger effect = lower value.
Experiment [14] can be described thus: inhibitors of fungal efflux pumps CDR1, CDR2, MDR1, pilot screen, validation compound set, multiplex, phenotypic (AID 588506;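 active = efflux inhibition above 0.42, the validation set average plus 4 SD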;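 also: Nile Red retained in cells so higher fluorescence means more efflux inhibition; 0 = negative control wells and 1 = enniatin B 25 µM full block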). The following applies: S. cerevisiae pump-expressing triplex, Nile Red efflux flow cytometry; at 10 µM; stronger effect = higher value; the pumps come from Candida albicans.
The target of experiment [15] is ATP-binding cassette sub-family B member 6 (Homo sapiens) (UniProt Q9NP58). The experiment is described as follows: ABCB6 transporter inhibitors, pilot screen, K562-ABCB6 cells, flow cytometry, validation set (AID 588550;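 active = inhibition above the screen-wide mean plus 3 SD, about 51%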;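 also: 0% = DMSO wells and 100% = benzethonium chloride 70 µM positive control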). The following applies: K562-ABCB6 porphyrin accumulation, 1 h, at 10 µM, stronger effect = higher value.
The nature of experiment [16]: promoters of myeloid differentiation in arrested cells, primary screen, cell-based, GFP/MAC1 double positive, flow cytometry, validation set (AID 588685;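 active = differentiation response of at least 50%, scaled between solvent and reference control, from cells with both markers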;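 also: compound exposure lasts four days before antibody staining and flow analysis; 0% = DMSO wells and 100% = 5 µM fulvestrant positive control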). The settings on record: ER-HoxA9 marrow cells, stronger effect = higher value, normalized: vehicle 0, fulvestrant 100.

Four compounds from PubChem BioAssay can be followed below.

Results filed as inconclusive are left out. Active and inactive are the calls of the source.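 The calls were made as follows, unless noted: active = percent response above a set limit, the screen-wide mean plus 3 SD (cut at about 130% in these data); inactive = the rest.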

Chain of Beta-2 adrenergic receptor (Homo sapiens) (P07550 whole entry, looked up): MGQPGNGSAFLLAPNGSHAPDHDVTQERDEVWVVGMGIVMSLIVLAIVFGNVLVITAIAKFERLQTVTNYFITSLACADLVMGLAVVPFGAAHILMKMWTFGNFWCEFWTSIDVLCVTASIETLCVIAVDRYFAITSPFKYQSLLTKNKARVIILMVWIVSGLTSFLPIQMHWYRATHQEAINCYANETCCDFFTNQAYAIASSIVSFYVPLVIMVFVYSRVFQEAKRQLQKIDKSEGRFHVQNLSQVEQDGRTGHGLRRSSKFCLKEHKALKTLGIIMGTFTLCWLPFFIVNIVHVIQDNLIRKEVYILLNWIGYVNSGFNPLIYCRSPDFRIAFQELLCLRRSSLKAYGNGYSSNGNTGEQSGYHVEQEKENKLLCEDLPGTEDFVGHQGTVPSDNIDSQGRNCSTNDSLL
Chain of Integrin beta-1 (Homo sapiens) + Integrin alpha-4 (Homo sapiens) (P05556 whole entry, looked up): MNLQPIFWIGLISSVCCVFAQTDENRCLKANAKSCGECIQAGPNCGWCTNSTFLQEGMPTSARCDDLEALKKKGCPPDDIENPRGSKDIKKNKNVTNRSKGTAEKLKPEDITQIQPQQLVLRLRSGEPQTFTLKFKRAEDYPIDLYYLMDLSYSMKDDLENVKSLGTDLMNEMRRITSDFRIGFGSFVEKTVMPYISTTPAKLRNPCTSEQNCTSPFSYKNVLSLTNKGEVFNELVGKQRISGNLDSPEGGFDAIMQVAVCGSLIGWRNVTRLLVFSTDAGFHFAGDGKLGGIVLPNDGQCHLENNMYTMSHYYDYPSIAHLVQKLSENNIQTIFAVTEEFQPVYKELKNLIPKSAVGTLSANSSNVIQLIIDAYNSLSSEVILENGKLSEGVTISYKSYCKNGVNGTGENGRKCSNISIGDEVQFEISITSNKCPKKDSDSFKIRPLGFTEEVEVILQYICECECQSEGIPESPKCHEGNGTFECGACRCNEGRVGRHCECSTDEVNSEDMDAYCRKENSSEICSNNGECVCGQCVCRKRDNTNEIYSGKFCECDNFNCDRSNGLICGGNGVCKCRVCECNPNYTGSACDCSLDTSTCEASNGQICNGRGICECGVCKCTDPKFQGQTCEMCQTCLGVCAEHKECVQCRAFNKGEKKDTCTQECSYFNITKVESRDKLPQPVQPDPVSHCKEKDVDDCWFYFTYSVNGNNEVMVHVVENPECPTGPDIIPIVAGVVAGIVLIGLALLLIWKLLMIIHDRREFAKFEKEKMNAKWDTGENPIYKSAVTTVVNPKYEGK
Chain of Integrin beta-1 (Homo sapiens) + Integrin alpha-4 (Homo sapiens) (P13612 whole entry, looked up): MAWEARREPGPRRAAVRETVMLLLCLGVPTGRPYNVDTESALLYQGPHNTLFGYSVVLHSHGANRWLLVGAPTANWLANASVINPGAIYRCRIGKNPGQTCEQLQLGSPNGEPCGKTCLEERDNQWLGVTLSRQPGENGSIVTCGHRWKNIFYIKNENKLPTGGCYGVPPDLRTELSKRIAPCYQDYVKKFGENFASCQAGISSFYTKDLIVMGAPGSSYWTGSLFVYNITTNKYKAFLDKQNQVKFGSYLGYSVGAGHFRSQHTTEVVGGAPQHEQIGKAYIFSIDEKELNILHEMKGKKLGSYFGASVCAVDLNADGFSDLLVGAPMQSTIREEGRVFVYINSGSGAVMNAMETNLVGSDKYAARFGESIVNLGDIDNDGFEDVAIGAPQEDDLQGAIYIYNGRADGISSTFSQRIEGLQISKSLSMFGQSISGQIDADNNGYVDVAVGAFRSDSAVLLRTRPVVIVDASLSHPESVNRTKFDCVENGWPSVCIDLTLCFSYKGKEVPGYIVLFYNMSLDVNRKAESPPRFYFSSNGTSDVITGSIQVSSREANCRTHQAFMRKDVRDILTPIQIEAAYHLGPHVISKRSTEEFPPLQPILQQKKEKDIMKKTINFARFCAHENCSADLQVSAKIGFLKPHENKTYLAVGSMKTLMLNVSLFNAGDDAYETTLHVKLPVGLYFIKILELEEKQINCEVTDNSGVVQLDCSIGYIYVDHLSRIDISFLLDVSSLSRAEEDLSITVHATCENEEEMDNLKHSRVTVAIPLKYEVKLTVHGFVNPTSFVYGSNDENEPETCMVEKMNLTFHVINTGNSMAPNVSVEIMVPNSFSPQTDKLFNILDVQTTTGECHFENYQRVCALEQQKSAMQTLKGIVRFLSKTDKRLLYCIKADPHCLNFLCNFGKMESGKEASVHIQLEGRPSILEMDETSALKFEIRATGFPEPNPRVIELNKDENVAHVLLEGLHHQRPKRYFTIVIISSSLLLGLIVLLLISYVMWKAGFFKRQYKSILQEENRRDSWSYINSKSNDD
Chain of Beta-adrenergic receptor kinase 1 (Homo sapiens) (P25098 whole entry, looked up): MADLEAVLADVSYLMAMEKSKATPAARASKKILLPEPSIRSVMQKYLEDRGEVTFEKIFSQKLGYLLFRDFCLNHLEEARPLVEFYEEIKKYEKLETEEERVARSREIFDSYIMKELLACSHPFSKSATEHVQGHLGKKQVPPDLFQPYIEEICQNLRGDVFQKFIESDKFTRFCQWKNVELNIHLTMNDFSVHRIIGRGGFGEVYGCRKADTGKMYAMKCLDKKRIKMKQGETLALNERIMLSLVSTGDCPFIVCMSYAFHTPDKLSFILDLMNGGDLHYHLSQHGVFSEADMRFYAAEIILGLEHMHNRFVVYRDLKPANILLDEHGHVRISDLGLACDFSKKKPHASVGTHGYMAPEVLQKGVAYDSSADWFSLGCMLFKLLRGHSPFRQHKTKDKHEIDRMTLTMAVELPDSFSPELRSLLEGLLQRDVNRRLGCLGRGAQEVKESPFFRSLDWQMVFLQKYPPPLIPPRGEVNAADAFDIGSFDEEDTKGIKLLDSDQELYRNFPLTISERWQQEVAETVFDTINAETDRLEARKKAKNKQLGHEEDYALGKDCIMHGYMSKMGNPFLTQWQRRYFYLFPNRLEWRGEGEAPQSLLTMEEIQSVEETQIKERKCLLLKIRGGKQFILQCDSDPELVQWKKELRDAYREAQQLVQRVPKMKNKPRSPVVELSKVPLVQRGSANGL
Chain of AP-2 complex subunit beta (Homo sapiens) (P63010 whole entry, looked up, the tested form may be a part, one chain of several): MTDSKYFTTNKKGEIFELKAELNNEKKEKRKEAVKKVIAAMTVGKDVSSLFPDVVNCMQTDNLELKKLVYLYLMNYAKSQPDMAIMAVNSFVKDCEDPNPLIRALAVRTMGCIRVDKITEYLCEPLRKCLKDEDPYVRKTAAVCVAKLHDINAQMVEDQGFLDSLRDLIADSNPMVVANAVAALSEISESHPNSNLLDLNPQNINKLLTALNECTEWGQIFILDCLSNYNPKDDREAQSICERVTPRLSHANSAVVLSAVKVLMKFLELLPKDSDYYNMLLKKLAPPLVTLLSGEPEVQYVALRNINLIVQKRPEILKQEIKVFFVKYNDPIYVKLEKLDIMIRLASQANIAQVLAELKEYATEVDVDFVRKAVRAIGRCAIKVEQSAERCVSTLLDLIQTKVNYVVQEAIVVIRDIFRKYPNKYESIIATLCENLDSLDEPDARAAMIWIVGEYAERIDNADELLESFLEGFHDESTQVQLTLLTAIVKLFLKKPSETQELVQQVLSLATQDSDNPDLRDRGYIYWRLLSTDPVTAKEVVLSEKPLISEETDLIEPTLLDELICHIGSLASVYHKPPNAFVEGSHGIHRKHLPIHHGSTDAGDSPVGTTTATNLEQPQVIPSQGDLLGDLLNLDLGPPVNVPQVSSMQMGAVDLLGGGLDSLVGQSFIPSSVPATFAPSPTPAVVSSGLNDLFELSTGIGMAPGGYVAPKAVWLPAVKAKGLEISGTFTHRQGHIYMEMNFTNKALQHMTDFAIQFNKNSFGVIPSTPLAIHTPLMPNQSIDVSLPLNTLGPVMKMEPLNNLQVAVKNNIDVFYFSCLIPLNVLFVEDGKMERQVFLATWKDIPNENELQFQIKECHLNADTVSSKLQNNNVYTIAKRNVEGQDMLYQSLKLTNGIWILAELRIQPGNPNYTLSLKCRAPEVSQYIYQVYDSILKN
Chain of ATP-binding cassette sub-family B member 6 (Homo sapiens) (Q9NP58 whole entry, looked up): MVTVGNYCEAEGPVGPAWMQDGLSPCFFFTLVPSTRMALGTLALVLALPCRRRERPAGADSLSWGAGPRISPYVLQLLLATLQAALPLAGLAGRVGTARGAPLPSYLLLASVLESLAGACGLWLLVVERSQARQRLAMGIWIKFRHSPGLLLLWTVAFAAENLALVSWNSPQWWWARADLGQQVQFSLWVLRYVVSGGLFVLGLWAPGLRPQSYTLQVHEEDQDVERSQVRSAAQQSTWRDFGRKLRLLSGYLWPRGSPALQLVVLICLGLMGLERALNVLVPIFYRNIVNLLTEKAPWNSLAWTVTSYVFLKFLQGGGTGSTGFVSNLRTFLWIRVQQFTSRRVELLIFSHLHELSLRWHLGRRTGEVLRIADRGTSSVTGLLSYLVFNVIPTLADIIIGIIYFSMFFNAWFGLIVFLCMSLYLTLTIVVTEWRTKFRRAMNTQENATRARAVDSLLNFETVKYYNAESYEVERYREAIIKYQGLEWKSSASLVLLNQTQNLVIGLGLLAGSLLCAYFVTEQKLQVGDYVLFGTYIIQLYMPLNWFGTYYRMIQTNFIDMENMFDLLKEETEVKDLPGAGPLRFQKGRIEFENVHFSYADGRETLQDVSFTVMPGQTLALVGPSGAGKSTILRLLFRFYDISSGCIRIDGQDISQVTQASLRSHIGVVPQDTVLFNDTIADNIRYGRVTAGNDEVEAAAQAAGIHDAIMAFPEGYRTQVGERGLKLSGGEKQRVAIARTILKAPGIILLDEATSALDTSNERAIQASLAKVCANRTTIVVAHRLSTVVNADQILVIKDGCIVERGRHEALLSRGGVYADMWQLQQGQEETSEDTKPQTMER

On to `COc1ccccc1CCn1cnc2c3cc(C)ccc3n(C)c2c1=O`, for which the percent of DMSO control GFP in experiment [1] was 100% (inactive). Besides, the GFP response vs DMSO in [2] was 106% (inactive); in experiment [4] it was 108% (inactive). Further, the percent response of DMSO control in experiment [3] was 105% (inactive). In addition, the GFP response, % of DMSO in experiment [5] was 98.8% (inactive). Also, in [6], the double positive events worked out at 56.6%. Moreover, the vesicle binding response in experiment [6] is 138% (inactive). The results for the inhibition in experiment [7], in experiment [11] and in experiment [15] were -27.9% (inactive), 9.65% (inactive) and -9% (inactive), respectively. Besides, in experiment [8], the superoxide response (% of plate) is 94.8% (inactive). Besides, the aptamer binding inhibition in [9] is -1% (inactive). The response in experiment [10] was -8.23% (inactive); in [12] it was -3.34% (inactive). In experiment [13], the binding (% of control) was 101% (inactive). For the same compound, the efflux inhibition (fraction of control) in experiment [14] is -0.31 (inactive). Also, the differentiation response in [16] was -14.8% (inactive).
As for `Cc1ccc(N2CCN(C(=S)c3ccc(-c4cccc([N+](=O)[O-])c4)o3)CC2)cc1`, the percent of DMSO control GFP in [1] is 98.1% (inactive). Further, the GFP response vs DMSO is 103% (inactive) in experiment [2] and 126% (inactive) in experiment [4]. Also, the percent response of DMSO control in experiment [3] is 109% (inactive). For the same compound, the GFP response, % of DMSO in experiment [5] was 124% (inactive). The double positive events in experiment [6] is 61.7%. For the same compound, the vesicle binding response in experiment [6] is 217% (inactive). Besides, the inhibition was -4.52% (inactive) in experiment [7], 1.79% (inactive) in experiment [11] and 3% (inactive) in experiment [15]. In addition, the superoxide response (% of plate) in experiment [8] was 89.3% (inactive). The aptamer binding inhibition in experiment [9] was 3% (inactive). Further, the response is -41.3% (inactive) in experiment [10] and -4.54% (inactive) in experiment [12]. In experiment [13], the binding (% of control) is 102% (inactive). Also, in [14], the efflux inhibition (fraction of control) was -0.13 (inactive). In addition, in [16], the differentiation response was -9.91% (inactive).
Consider `Cc1ccc2c(c1)C1CN(C)CCC1N2S(=O)(=O)c1ccc(Oc2ccc([N+](=O)[O-])cc2)cc1` (stereo not drawn), for which, in experiment [1], the percent of DMSO control GFP is 104% (inactive). Moreover, the GFP response vs DMSO is 103% (inactive) in experiment [2] and 91.5% (inactive) in experiment [4]. The percent response of DMSO control in [3] was 106% (inactive). The GFP response, % of DMSO in experiment [5] was 97% (inactive). The compound further had a double positive events in [6] of 56.7%. The vesicle binding response in experiment [6] was 153% (inactive). Moreover, the inhibition in experiment [7] was 2.93% (inactive); in experiment [11] it was -1.46% (inactive); in [15], -4% (inactive). For the same compound, in experiment [8], the superoxide response (% of plate) was 97.8% (inactive). In addition, the aptamer binding inhibition in experiment [9] is -7% (inactive). Also, the response in experiment [10] was 25.2% (inactive); in experiment [12] it was 10.4% (inactive). In experiment [13], the binding (% of control) is 105% (inactive). Further, the efflux inhibition (fraction of control) in [14] was 0.085 (inactive). The differentiation response in experiment [16] is -14.8% (inactive).
Consider `O=C(Cc1c[nH]c2ccccc12)OCCOC(=O)Cc1c[nH]c2ccccc12`, for which the percent of DMSO control GFP in experiment [1] is 104% (inactive). The GFP response vs DMSO is 96.6% (inactive) in experiment [2] and 100% (inactive) in experiment [4]. Moreover, the percent response of DMSO control in experiment [3] is 110% (inactive). Further, in experiment [5], the GFP response, % of DMSO is 101% (inactive). Also, the double positive events in [6] is 60.9%. Also, the vesicle binding response in experiment [6] is 111% (inactive). Also, the inhibition in experiment [7] is -3.77% (inactive); in experiment [11] it was -12.4% (inactive); in [15], -4% (inactive). In addition, the superoxide response (% of plate) in experiment [8] is 103% (inactive). The aptamer binding inhibition in [9] was -1% (inactive). Further, the response in experiment [10] is -3.51% (inactive); in experiment [12], 1.88% (inactive). For the same compound, the binding (% of control) in experiment [13] is 99.6% (inactive). The efflux inhibition (fraction of control) in [14] is -0.12 (inactive). In addition, in experiment [16], the differentiation response is -4.57% (inactive).

As usually defined, the inhibition is the change of the read-out against control, counted positive when it falls.
